As usually defined, the inhibition is the relative decrease from the control value, in per cent.

The nature of this test: inhibitors of PAF-induced NFkB signaling in CF airway cells, dose response, cell-based, uHTS hits, panel, cytotoxicity readout (AID 624344). Conditions: CF bronchial epithelial cells, PAF-induced NFkB reporter inhibition, with PAF, run 2; at 79 µM (top of the series) unless noted.
Regarding `CC(=O)Oc1ccccc1C(=O)Oc1ccc(/C=N/n2cnnc2)cc1`, the inhibition came out at 105%.

In the case of `Cc1ccc(C(=O)Nc2cccc(C(F)(F)F)c2)cc1NC(=O)c1cnnc2ccccc12`, the inhibition was 88.8%.

Turning to `NC(=O)c1cc2ccc(O)cc2oc1=Nc1ccccc1`, the inhibition stood at 95.2%.

For `COc1ccccc1NC(=O)c1cc2c(CO)cnc(C)c2oc1=Nc1ccc(OC)c(OC)c1`, the inhibition was determined as 93.8%.

With `CCOC(=O)C1=C(C)Nc2ccccc2N=C1NC(=O)c1oc2ccccc2c1COC`, the inhibition came out at 101%.

In the case of `COc1ccc(CNc2nn3c(-c4cccc(C(=O)N(C)C)c4)cnc3s2)cc1`, the inhibition came to 104%.

Regarding `c1csc(CNc2ncnc3ccc(-c4ccoc4)cc23)c1`, the inhibition is 116%.

Consider `CC(=O)Nc1ccc(Nc2nc(-c3sc(NC(C)=O)nc3C)cs2)cc1`, for which the inhibition worked out at 110%.

In the case of `O=C(c1ccc(O)c(Br)c1)c1cc(Br)ccc1O`, the inhibition is 109%.

Turning to `CC(C)CNC(=O)c1coc(=O)c(Br)c1`, the inhibition turned out to be 63.6%.

As to `Cc1nc([N+](=O)[O-])c(Sc2nc3ccc([N+](=O)[O-])cc3[nH]2)n1Cc1ccccc1`, the inhibition worked out at 112%.

Regarding `COc1cccc(/C=N/n2c(C3CCCCC3)n[nH]c2=S)c1`, the inhibition came out at 106%.

Turning to `COc1cccc(NC(=O)CN(C)CC(=O)Nc2ccc(C)c([N+](=O)[O-])c2)c1`, the inhibition worked out at 101%.

On to `c1nc(NCc2ccc3c(c2)OCO3)c2cc(-c3ccoc3)ccc2n1`, for which the inhibition stood at 102%.

For the compound `O=C(N/N=C/c1ccccc1Cl)c1[nH]c2ccc(Br)cc2c1-c1ccccc1`, the inhibition came to 109%.

Take `NC(N)=NN=C(c1ccc(F)cc1)c1ccc(C(F)(F)F)cc1`: the inhibition was 117%.

As for `CCc1ccc(Nc2n[n+](-c3ccccc3)c(-c3c(Cl)cccc3Cl)s2)cc1`, the inhibition amounted to 101%.

For `CC(C)C[C@@H]1NC(=O)[C@H](Cc2ccccc2)N(C)C(=O)[C@H](C)NC(=O)c2ccccc2NC(=O)[C@H](Cc2ccc(O)cc2)N(C)C1=O`, the inhibition is 103%.

Consider `CCCCN(CCCC)c1ncnc2nc[nH]c12`, for which the inhibition stood at 118%.

As for `Cc1ccc(C(=O)c2cc([N+](=O)[O-])ccc2N2CCCCC2)c(C)c1`, the inhibition turned out to be 54.3%.

`O=C(c1nnsc1S(=O)c1ccc(Cl)cc1)N1CCOCC1` (centres undefined): the inhibition worked out at 110% [at 19.8 µM].

Consider `O=C(NCCCSc1ccccc1)c1cc(Br)ccc1O`, for which the inhibition amounted to 103%.

Consider `COc1cc2c(Cc3ccccc3)cncc2cc1O`, for which the inhibition worked out at 96.3%.

In the case of `CCOC(=O)Cc1nnc2c(Nc3ccc(Cl)cc3)nc3nonc3n12`, the inhibition stood at 101%.

Take `Cc1ccnc(NC(=O)CCCOc2cc(=O)n(C)c3ccccc23)c1`: the inhibition was found to be 112%.

For `CC(C)OC(=O)c1cccc(C(=O)Nc2cccc(NC(=O)c3cccc(C(=O)OC(C)C)n3)n2)n1`, the inhibition worked out at 109% [at 19.8 µM].

As to `CCN(CC(=O)Nc1ccc(OC)cc1)C(=O)c1cc(-c2cccs2)nn1-c1ccccc1`, the inhibition stood at 98.4%.

In the case of `CCN1CCN(Cc2ccc(NC(=O)c3ccc(C)c(NC(=O)c4csc(-c5ccncc5)n4)c3)cc2C(F)(F)F)CC1`, the inhibition turned out to be 101%.

`CN(c1cccc(Cl)c1)S(=O)(=O)c1cccc(C(=O)Nc2nc3ccccc3[nH]2)c1`: the inhibition was 99.5%.

With `O=C(Nc1ccc(Oc2ccc(NC(=O)Nc3ccc([N+](=O)[O-])cc3)cc2)cc1)Nc1ccc([N+](=O)[O-])cc1`, the inhibition amounted to 114%.

Take `Cc1ccc(S(=O)(=O)Nc2nc3ccccc3nc2Nc2cccc(S(=O)(=O)N3CCCC3)c2)cc1`: the inhibition was found to be 103%.

With `CCOC(=O)/C=c1/s/c(=C\c2c(OC)ccc3ccccc23)c(=O)n1CC(=O)NCC1CCCO1` (centres undefined), the inhibition turned out to be 46.6% [at 39.5 µM].

In the case of `Cc1cc2cc(CCNC(=O)C(=O)c3c[nH]c4ccccc34)c(=O)[nH]c2cc1C`, the inhibition was found to be 95.5%.

As for `COc1ccccc1Cn1c(=O)c2ccccc2n2c(Sc3ncnc4sccc34)nnc12`, the inhibition is 113%.

Turning to `FC(F)Sc1ccc(NC(=S)NCC2CCCCC2)cc1`, the inhibition is 112%.

For `C=C(C)[C@@H]1CCC2(C(=O)O)CC[C@]3(C)[C@H](CC[C@@H]4[C@@]5(C)CCC(=O)C(C)(C)[C@@H]5CC[C@]43C)[C@@H]12` (some centres undefined), the inhibition is 102%.

`CC1(Cc2ccc(F)cc2)C(=O)Nc2ccc(-c3cccnc3)cc21` (centres undefined): the inhibition turned out to be 108%.

Regarding `C=C1C(=O)[C@]23C[C@H]1CC[C@H]2[C@]1(C)[C@@H](OC(C)=O)CC[C@@](C)(C(=O)O)[C@H]1C[C@@H]3O`, the inhibition turned out to be 94%.

Turning to `Nc1cc2c(cc1Br)-c1ccccc1C2=NO`, the inhibition was 106%.
